The whole screen tested about 1,200 compounds, of which about 950 (79%) were called active. So high a share suggests a set chosen from earlier hits. A selection follows. Potency and affinity values are given separately. Values without a mark were called inactive.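 Rule for the calls: active = signal rises and fitted curve reaches 40% activity at or below the top valid tested dose, in every replicate test; inconclusive = replicate tests give mixed calls; inactive = the rest, including activity in the opposite direction.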

A short description of this assay: compounds raising Bmi1 reporter signal – mouse embryonic stem cells, luciferase, cherry-pick, esBAF inhibitor project, dose response (AID 651717).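 Note: luciferase knocked into Bmi1 locus with EF-1a renilla as cell number control; rising ratio signals esBAF inhibition which derepresses Bmi1.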 The note with it: mESC Bmi1-luciferase reporter, firefly/renilla ratio, 24 h, hits give high values; at 35 µM unless noted. A general note: A reporter such as luciferase makes a cellular process visible.
For the compound `COc1ccc2oc(C(=O)OCC(=O)Nc3ccc(C)c(S(=O)(=O)N4CCOCC4)c3)c(C)c2c1`, the max activity was 34.7%.
For `C[C@H](CO)N1C[C@H](C)[C@@H](CN(C)C(=O)Nc2ccc(F)cc2)OCCCC[C@H](C)Oc2ccc(NC(=O)Nc3ccc4c(c3)OCO4)cc2C1=O`, the max activity was 15.2% [at 8 µM].
The result for `Cc1ccc(C(=O)Nc2nc(=O)n(C(=O)c3ccccc3C)s2)cc1` reads 38.3% [at 16 µM]; that for `Cc1ccc(-n2nc(C(=O)c3ccccc3)n3c(=O)cc(-c4ccccc4)nc23)cc1`, 5.74% [at 16 µM]; that for `CC(C)c1ccc(NC(=O)C(c2ccccc2)N2CC(=O)Nc3ccccc32)cc1` (stereo not drawn), 10.6%.
The value for `C[C@@H]1CCCCO[C@@H](CN(C)C(=O)Nc2ccc3c(c2)OCO3)[C@H](C)CN([C@H](C)CO)C(=O)c2cc(NC(=O)Nc3ccc4c(c3)OCO4)ccc2O1` was 17.2% [at 16 µM]; that for `C[C@@H]1CN([C@@H](C)CO)C(=O)c2cc(NC(=O)Nc3ccc4c(c3)OCO4)ccc2O[C@H]1CN(C)C(=O)Nc1ccc(C(F)(F)F)cc1` was -14.9%; that for `C[C@@H]1CN([C@@H](C)CO)C(=O)c2cc(NC(=O)Nc3ccc4c(c3)OCO4)ccc2O[C@@H](C)CCCCO[C@@H]1CN(C)C(=O)Nc1ccc2c(c1)OCO2` was 18.2%.
The result for `C[C@H](CO)N1C[C@H](C)[C@@H](CN(C)C(=O)Nc2ccc3c(c2)OCO3)OCCCC[C@H](C)Oc2ccc(NC(=O)Nc3ccc4c(c3)OCO4)cc2C1=O` reads 12.8%; that for `O=C(CCCc1ccccc1)Nc1ccccc1C(F)(F)F`, 21.6%.
Regarding `C[C@@H]1CN([C@@H](C)CO)C(=O)c2cc(NC(=O)Nc3ccc4c(c3)OCO4)ccc2O[C@@H](C)CCCCO[C@H]1CN(C)C(=O)Nc1ccccc1`, the max activity is 33.3%.
The value for `C[C@@H]1CCCCO[C@H](CN(C)C(=O)Nc2ccc(F)cc2)[C@H](C)CN([C@@H](C)CO)C(=O)c2cc(NC(=O)Nc3ccc4c(c3)OCO4)ccc2O1` was 7.08% [at 1 µM]; that for `O=S(=O)(c1cccs1)N1CN(Cc2ccc(Cl)cc2)c2nc3ccccc3nc21` was -33.7%.
The result for `COc1ccc(-c2nn(-c3ccccc3)cc2/C=C(\CC(=O)O)c2nc3ccccc3s2)cc1OC` reads 26.9%; that for `C[C@@H]1CCCCO[C@@H](CN(C)S(=O)(=O)c2cn(C)cn2)[C@H](C)CN([C@H](C)CO)C(=O)c2cc(NC(=O)Nc3ccc4c(c3)OCO4)ccc2O1`, -9.02% [at 2.1 µM].
The result for `CN(c1ccc(O)cc1)S(=O)(=O)c1ccc2ccccc2c1` reads 14.3% [at 8 µM]; that for `CCCN(Cc1ccc(C)cc1)C(=O)c1ccc(CNS(=O)(=O)c2ccc(C(C)=O)cc2)cc1`, 33.1% [at 16 µM].
Regarding `COc1cccc(CN(C(=O)c2cc3ccccc3oc2=O)C2CC2)c1`, the max activity was 35% [at 8 µM].
With `O=C1NC[C@H](c2ccccc2)OC(=O)[C@@H](Cc2ccc(F)cc2)C/C=C\C[C@H]1CC(=O)N(CCO)Cc1ccccc1`, the max activity was 25.5%.
The value for `COC(=O)c1ccc2c(=O)n(CC3CCCO3)c(SCC(=O)Nc3ccccc3Cl)nc2c1` (stereo not drawn) was 24.8% [at 8 µM]; that for `C[C@@H]1CCCCO[C@@H](CN(C)C(=O)Nc2cccc3ccccc23)[C@H](C)CN([C@H](C)CO)C(=O)c2cc(NC(=O)C3CCCCC3)ccc2O1` was 28.2% [at 16 µM].
Consider `COc1ccc(CNC(=O)N(C)C[C@@H]2OCc3ccccc3-c3c(n(C)c4ccccc34)C(=O)N([C@H](C)CO)C[C@@H]2C)cc1`, for which the max activity was -26.4% [at 30 µM].
The result for `COc1ccc(-c2cc(C(=O)N3CCCCCC3)no2)cc1OC` reads 32.3%; that for `CS(=O)(=O)NN1C(=O)c2ccccc2NC1c1cc2ccccc2nc1Cl` (stereo not drawn), 18.4%; that for `COc1ccc(C(=O)O/N=C(\N)c2ccc(OC)c(OC)c2)c(OC)c1`, 34.8%.
The result for `O=C(NCC[C@@H]1CC[C@H](NC(=O)Nc2cc(F)ccc2F)[C@H](CO)O1)Nc1ccc(Cl)cc1` reads 29.7%.
The value for `O=C(NCC[C@@H]1CC[C@@H](NC(=O)Nc2cc(F)ccc2F)[C@H](CO)O1)Nc1ccc(Cl)cc1` was -11.9% [at 16 µM]; that for `C[C@@H]1CN([C@H](C)CO)C(=O)c2c(c3ccccc3n2C)-c2ccccc2CO[C@H]1CN(C)C(=O)Nc1ccc2c(c1)OCO2` was -14.5%.
Consider `CC(C)c1ccc(NC(=O)c2ccccc2NC(=O)C2CCCCC2C(=O)O)cc1` (stereo not drawn), for which the max activity was 41%.
The result for `Cc1cccc(NC2SC(=O)N(c3ccccc3)C2=O)c1` (stereo not drawn) reads 37.5%; that for `O=C(/C=C/NNC(=O)c1ccccc1O)c1ccccc1`, 4.98% [at 4.2 µM]; that for `CCn1c(CCNC(=O)c2cccs2)nnc1SCC(=O)Nc1nc(-c2ccccc2)cs1`, 32.7%.
The result for `C[C@@H]1CCCCO[C@@H](CN(C)C(=O)Nc2ccccc2)[C@@H](C)CN([C@@H](C)CO)C(=O)c2cc(NC(=O)Nc3ccc4c(c3)OCO4)ccc2O1` reads 13.1% [at 16 µM].
On to `C[C@@H]1CCCCO[C@@H](CN(C)C(=O)Nc2cccc3ccccc23)[C@H](C)CN([C@H](C)CO)C(=O)c2cc(NC(=O)Cc3ccccc3)ccc2O1`, for which the max activity is -4.4% [at 2.1 µM].
The value for `Brc1ccc(N=C/C=C/C=C/Nc2ccc(Br)cc2)cc1` was 9.66% [at 4.2 µM]; that for `C[C@H](CO)N1C[C@H](C)[C@@H](CN(C)S(=O)(=O)c2cccs2)Oc2c(NC(=O)Nc3ccc4c(c3)OCO4)cccc2C1=O` was -24.2%; that for `CCc1ccc(C(O)c2ncc(-c3cccc(F)c3)[nH]2)cc1` (stereo not drawn) was -31.3%.
The result for `OC(c1ccccc1)c1ncc(-c2ccccc2F)[nH]1` (stereo not drawn) reads -21.5%; that for `COc1cccc(-c2cnc(C(O)c3ccc(F)cc3)[nH]2)c1` (stereo not drawn), 32% [at 8 µM]; that for `Cc1ccc(S(=O)(=O)N2CCOCC2)cc1C(=O)Nc1ccc(-c2cn3ccsc3n2)cc1`, -8.19%.
With `CC(C)c1ccc(Nc2ncc3c(n2)CCN(C(=O)Nc2ccc(F)c(Cl)c2)C3)cc1`, the max activity was 20.6%.
Regarding `N#Cc1cccc(NC(=O)c2cc(C3CCCCN3S(=O)(=O)c3cccc4cccnc34)on2)c1` (stereo not drawn), the max activity was -16.3%.
The value for `O=C(Nc1ccc(F)c(Cl)c1)c1cc(C2CCCN(S(=O)(=O)c3cccc4cccnc34)C2)on1` (stereo not drawn) was 29.2% [at 16 µM]; that for `COC(=O)c1ccc(-c2ccc(OC)c([C@H]3[C@H]4C=CC[C@@H](C)[C@@H]4C(=O)N3Cc3ccccc3)c2)cc1` was -14.1%; that for `O=C1C2C(c3cccc(/C=C/c4ccccc4)c3)CC=CC2C(c2ccc3ccccc3c2)N1Cc1ccccc1` (stereo not drawn) was 17.2%.
The value for `CN(C)C(=O)CCc1ccc2c3c([nH]c2c1)[C@]1(CCc2ccccc2)[C@@H](C(=O)N2CCCCC2)C[C@H](CC(=O)NCCC2=CCCCC2)C(=O)N1CC3` was -35% [at 8 µM].
The result for `C[C@H](CO)N1C[C@H](C)[C@@H](CN(C)C(=O)Nc2ccc3c(c2)OCO3)Oc2ncc(C#CC3(O)CCCC3)cc2C1=O` reads -4.31% [at 16 µM]; that for `C[C@H](CO)N1C[C@H](C)[C@H](CN(C)C(=O)Nc2ccc3c(c2)OCO3)Oc2c(NS(=O)(=O)c3ccccc3)cccc2C1=O`, -12.7%.
Consider `C[C@@H]1CCCCO[C@H](CN(C)S(=O)(=O)c2cn(C)cn2)[C@@H](C)CN([C@@H](C)CO)C(=O)c2cc(NC(=O)Nc3ccc4c(c3)OCO4)ccc2O1`, for which the max activity is -8.77% [at 8 µM].
In the case of `C[C@H](CO)N1C[C@H](C)[C@@H](CN(C)S(=O)(=O)c2cn(C)cn2)Oc2c(NC(=O)Nc3ccc4c(c3)OCO4)cccc2C1=O`, the max activity is -22.8%.
For `O=C(NCC[C@H]1CC[C@H](NC(=O)Nc2cc(F)ccc2F)[C@H](CO)O1)Nc1ccc(Cl)cc1`, the max activity is 31.4%.
With `Cc1ccc(S(=O)(=O)N[C@H]2CC[C@@H](CCNC(=O)Nc3ccc(Cl)cc3)O[C@H]2CO)cc1`, the max activity was -11.4%.
Consider `C[C@H]1CN([C@@H](C)CO)C(=O)c2c(c3ccccc3n2C)-c2ccccc2CO[C@H]1CN(C)C(=O)Nc1ccc2c(c1)OCO2`, for which the max activity is -25.1%.
The value for `Cc1noc(C)c1NC(=O)N(C)C[C@@H]1Oc2ncc(C#CC3CC3)cc2C(=O)N([C@@H](C)CO)C[C@H]1C` was 9.7% [at 8 µM]; that for `O=C(Cc1ccc(Cl)cc1)NC1CCCCCC1` was 37.5%.
For the compound `CC(C)NC(=O)N(C)C[C@@H]1OCCCC[C@H](C)Oc2ccc(NC(=O)Nc3ccc4c(c3)OCO4)cc2C(=O)N([C@H](C)CO)C[C@@H]1C`, the max activity is 11.4% [at 0.5 µM].
The result for `CS(=O)(=O)Nc1ccc(C2=NN(S(C)(=O)=O)C(c3cccs3)C2)cc1` (stereo not drawn) reads 36.3% [at 16 µM].
`COc1ccc(S(=O)(=O)N2Cc3ccccc3CC2C(=O)Nc2ccc3c(c2)OCO3)cc1` (stereo not drawn): the max activity is 17% [at 4.2 µM].
The value for `Cc1nc2cc(C(=O)O)ccc2s1` was 22% [at 16 µM].
The value for `CN(C(=O)c1cc2c(s1)-c1ccccc1S(=O)(=O)C2)c1ccccc1` was 29.1%; that for `N=C1/C(=C/c2ccc(OCc3ccccc3)cc2)C(=O)N=C2SC(CC(=O)N3CCOCC3)=NN12` was 23.9%.
The value for `Cc1ccc(COc2ccccc2C(=S)N2CCCC2)cc1` was 28.7%; that for `C[C@H]1CN([C@@H](C)CO)C(=O)c2cccc(NC(=O)Nc3ccc(C(F)(F)F)cc3)c2O[C@@H]1CN(C)C` was 14.9% [at 8 µM].
In the case of `C[C@H](CO)N1C[C@H](C)[C@H](CN(C)C(=O)Nc2ccc3c(c2)OCO3)OCc2ccccc2-c2c(n(C)c3ccccc23)C1=O`, the max activity is -46.6%.
Turning to `CO[C@@H]1CN(C)C(=O)c2ccc(NC(=O)c3nc4ccccc4s3)cc2OC[C@@H](C)N(Cc2ccncc2)C[C@H]1C`, the max activity was 38.8%.
In the case of `CO[C@@H]1CN(C)C(=O)c2ccc(NC(=O)c3nc4ccccc4s3)cc2OC[C@@H](C)N(Cc2cncnc2)C[C@H]1C`, the max activity was 21% [at 16 µM].
Take `CCCNC(=O)Nc1ccc2c(c1)OC[C@@H](C)N(Cc1ccc(-c3ccccn3)cc1)C[C@@H](C)[C@H](OC)CN(C)C2=O`: the max activity is -20.1%.
The value for `CO[C@@H]1CN(C)C(=O)c2ccc(NC(=O)c3nc4ccccc4s3)cc2OC[C@@H](C)N(Cc2cccnc2)C[C@H]1C` was 18.5%.
Consider `COc1cccc(C(=O)Nc2ccc3c(c2)OC[C@@H](C)N(CCc2ccccc2)C[C@@H](C)[C@H](OC)CN(C)C3=O)c1`, for which the max activity was 9.35% [at 1 µM].
`C[C@H](CO)N1C[C@H](C)[C@@H](CN(C)Cc2ccc(-c3ccccc3)cc2)Oc2ccc(NC(=O)CCCCCC(=O)Nc3ccccc3N)cc2CC1=O`: the max activity is 16.8% [at 16 µM].
In the case of `C[C@@H]1CN([C@@H](C)CO)C(=O)c2cc(NC(=O)Cc3cn(C)c4ccccc34)ccc2O[C@H]1CN(C)C(=O)Nc1ccc2c(c1)OCO2`, the max activity was 9.93% [at 8 µM].
In the case of `CC(C)(C)C(=O)[C@H]1[C@H](c2ccccc2)[C@@]2(N=C(c3ccccc3)OC2=O)C2c3ccccc3C=NN21` (stereo partly drawn), the max activity is 19% [at 16 µM].
The value for `CC1CCCN(C(=O)c2ccc(Cl)c(S(=O)(=O)N3CCCCCC3)c2)C1` (stereo not drawn) was 6.03% [at 4.2 µM].
The result for `O=C(NCCc1ccc(F)cc1)c1cccc(NC(=O)c2ccccc2)c1` reads 21.2%.
In the case of `O=C(CNc1ccccc1F)Nc1cccc2ccccc12`, the max activity was -8.82%.
The value for `C[C@H]1CCCCO[C@H](CN(C)S(=O)(=O)c2cn(C)cn2)[C@@H](C)CN([C@@H](C)CO)C(=O)c2cc(NC(=O)Nc3ccc4c(c3)OCO4)ccc2O1` was -6.42% [at 0.5 µM].
The value for `O=C(c1cc(COc2ccc(F)cc2F)on1)N1CC2C[C@@H]3CC1C[C@H](C2)C3` was 35.9% [at 16 µM]; that for `C[C@@H]1CN([C@H](C)CO)C(=O)c2cc(NC(=O)Nc3ccc4c(c3)OCO4)ccc2O[C@@H](C)CCCCO[C@@H]1CN(C)S(=O)(=O)c1cn(C)cn1` was -6.88% [at 1 µM].

The values are drawn from PubChem BioAssay AID651717 (Broad Institute, 2012).
